This is an account of results in PubChem BioAssay (EPA / NIEHS).

Read-out in experiment [1]: Interleukin-8 (IL8), CXCL8 (gene 3576)
In words: BSK_CASM3C_IL8: BioMAP Diversity Plus: CASM3C Assay for Interleukin-8 (IL8) Biomarker Activity (AID 2283042).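 Also: IL-8 protein level quantified by ELISA.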 The following applies: primary human coronary artery smooth muscle cells; actives raise or lower the signal.

Read-out in experiment [2]: Human Leukocyte Antigen - DR isotype (HLADR), HLA-DRA (gene 3122)
In words: BSK_CASM3C_HLADR: BioMAP Diversity Plus: CASM3C Assay for Human Leukocyte Antigen - DR isotype (HLADR) Biomarker Activity (AID 2283043).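 Also: cell-surface HLA-DR protein level quantified by ELISA.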 The following applies: primary human coronary artery smooth muscle cells; actives raise or lower the signal.

Read-out in experiment [3]: Macrophage colony-stimulating factor (MCSF), CSF1 (gene 1435)
The experiment can be described thus: BSK_CASM3C_MCSF: BioMAP Diversity Plus: CASM3C Assay for Macrophage colony-stimulating factor (MCSF) Biomarker Activity (AID 2283044).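 Also: M-CSF protein amount quantified by ELISA after 24 h exposure.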 The following applies: primary human coronary artery smooth muscle cells; actives raise or lower the signal.

Read-out in experiment [4]: Low-density lipoprotein receptor (LDLR), LDLR (gene 3949)
In words: BSK_CASM3C_LDLR: BioMAP Diversity Plus: CASM3C Assay for Low-density lipoprotein receptor (LDLR) Biomarker Activity (AID 2283045).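 Also: LDLR protein level on the cell surface quantified by ELISA.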 The following applies: primary human coronary artery smooth muscle cells; actives raise or lower the signal.

Read-out in experiment [5]: Monocyte Chemoattractant Protein-1 (MCP1), CCL2 (gene 6347)
In words: BSK_CASM3C_MCP1: BioMAP Diversity Plus: CASM3C Assay for Monocyte Chemoattractant Protein-1 (MCP1) Biomarker Activity (AID 2283046).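 Also: MCP-1 level quantified by ELISA 24 h after dosing.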 The settings on record: primary human coronary artery smooth muscle cells; actives raise or lower the signal.

Experiment [6] in a line: BSK_CASM3C_Proliferation: Cell Proliferation Assessment in the BioMAP Diversity Plus: CASM3C Assay (AID 2283047).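 Also: sulforhodamine B total protein stain as relative cell number at 560 nm; sub-confluent cells exposed 48 h before staining; fitted both ways against DMSO so gain or loss of cell number.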 The following applies: primary human coronary artery smooth muscle cells.
Read-out in experiment [7]: Monokine induced gamma interferon (MIG), CXCL9 (gene 4283)
The experiment can be described thus: BSK_CASM3C_MIG: BioMAP Diversity Plus: CASM3C Assay for Monokine induced gamma interferon (MIG) Biomarker Activity (AID 2283048).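 Also: MIG protein level measured by ELISA.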 The following applies: primary human coronary artery smooth muscle cells; actives raise or lower the signal.

Read-out in experiment [8]: serum amyloid A (SAA), SAA1 (gene 6288)
In words: BSK_CASM3C_SAA: BioMAP Diversity Plus: CASM3C Assay for serum amyloid A (SAA) Biomarker Activity (AID 2283049).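 Also: SAA protein level quantified by ELISA.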 The settings on record: primary human coronary artery smooth muscle cells; actives raise or lower the signal.

Experiment [9] is described as follows: BSK_CASM3C_SRB: Viability Assessment in the BioMAP Diversity Plus: CASM3C Assay (AID 2283050).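 Also: total protein by SRB staining as cytotoxicity measure in parallel cultures.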 The settings on record: primary human coronary artery smooth muscle cells.
Read-out in experiment [10]: Thrombomodulin, THBD (gene 7056)
In words: BSK_CASM3C_Thrombomodulin: BioMAP Diversity Plus: CASM3C Assay for Thrombomodulin Biomarker Activity (AID 2283051).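 Also: thrombomodulin protein level measured by ELISA 24 h after dosing.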 The following applies: primary human coronary artery smooth muscle cells; actives raise or lower the signal.

Read-out in experiment [11]: Tissue Factor, F3 (gene 2152)
The experiment can be described thus: BSK_CASM3C_TissueFactor: BioMAP Diversity Plus: CASM3C Assay for Tissue Factor Biomarker Activity (AID 2283052).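 Also: cell surface tissue factor protein level read by ELISA.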 The settings on record: primary human coronary artery smooth muscle cells; actives raise or lower the signal.

Read-out in experiment [12]: Interferon-gamma inducible Protein 10 (IP10), CXCL10 (gene 3627)
The experiment can be described thus: BSK_hDFCGF_IP10: BioMAP Diversity Plus: hDFCGF Assay for Interferon-gamma inducible Protein 10 (IP10) Biomarker Activity (AID 2283053). The following applies: primary human foreskin fibroblasts; actives raise or lower the signal. In short, it runs like this:
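Human foreskin fibroblast primary cells (hDFCGF system) were dosed with chemical and assayed at 24 h; IP-10 measured by ELISA. Activity fitted bidirectionally relative to DMSO negative control as baseline.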

Read-out in experiment [13]: Urokinase-type plasminogen activator receptor (uPAR), PLAUR (gene 5329)
The experiment can be described thus: BSK_CASM3C_uPAR: BioMAP Diversity Plus: CASM3C Assay for Urokinase-type plasminogen activator receptor (uPAR) Biomarker Activity (AID 2283054).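 Also: cell-surface uPAR protein level quantified by ELISA.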 The following applies: primary human coronary artery smooth muscle cells; actives raise or lower the signal.

Read-out in experiment [14]: Vascular cell adhesion molecule 1 (VCAM1), VCAM1 (gene 7412)
The experiment can be described thus: BSK_CASM3C_VCAM1: BioMAP Diversity Plus: CASM3C Assay for Vascular cell adhesion molecule 1 (VCAM1) Biomarker Activity (AID 2283055).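 Also: VCAM-1 protein level quantified by ELISA on the cells.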 The following applies: primary human coronary artery smooth muscle cells; actives raise or lower the signal.

Read-out in experiment [15]: Collagen III, COL3A1 (gene 1281)
The experiment can be described thus: BSK_hDFCGF_CollagenIII: BioMAP Diversity Plus: hDFCGF Assay for Collagen III Biomarker Activity (AID 2283056). The following applies: primary human foreskin fibroblasts; actives raise or lower the signal. Put shortly:
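Response relative to DMSO, fitted in both directions, reflects ELISA-measured collagen III in human primary skin fibroblasts 24 h after compound addition.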

Read-out in experiment [16]: Epidermal growth factor receptor (EGFR), EGFR (gene 1956)
In words: BSK_hDFCGF_EGFR: BioMAP Diversity Plus: hDFCGF Assay for Epidermal growth factor receptor (EGFR) Biomarker Activity (AID 2283057). The following applies: primary human foreskin fibroblasts; actives raise or lower the signal. In short, it runs like this:
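Primary human foreskin fibroblasts were exposed to compound for 24 h, after which cell-surface EGFR was quantified by ELISA. Activity was fitted bidirectionally against the DMSO negative control as baseline.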

Read-out in experiment [17]: Interleukin-8 (IL8), CXCL8 (gene 3576)
The experiment can be described thus: BSK_hDFCGF_IL8: BioMAP Diversity Plus: hDFCGF Assay for Interleukin-8 (IL8) Biomarker Activity (AID 2283058). The settings on record: primary human foreskin fibroblasts; actives raise or lower the signal. In short, it runs like this:
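Fibroblast monolayers (human foreskin, hDFCGF) received test chemical for 24 h before ELISA detection of IL-8; either increases or decreases relative to DMSO count as activity.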

Experiment [18] in a line: BSK_hDFCGF_Proliferation: Cell Proliferation Assessment in the BioMAP Diversity Plus: hDFCGF Assay (AID 2283059).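 Also: curves fitted for both rise and fall of signal versus DMSO baseline.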 The following applies: primary human foreskin fibroblasts. Put shortly:
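Steps: dose primary human dermal fibroblasts (foreskin); […] fix in 10% TCA; stain with 0.1% SRB; read 560 nm; fit gain or loss of signal against DMSO.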

Read-out in experiment [19]: Macrophage colony-stimulating factor (MCSF), CSF1 (gene 1435)
In words: BSK_hDFCGF_MCSF: BioMAP Diversity Plus: hDFCGF Assay for Macrophage colony-stimulating factor (MCSF) Biomarker Activity (AID 2283060). The following applies: primary human foreskin fibroblasts; actives raise or lower the signal. Put shortly:
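fibroblasts (human foreskin, primary), 24 h post-dose; M-CSF by ELISA; bidirectional fit, DMSO = baseline.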

Experiment [20] in a line: BSK_hDFCGF_SRB: Viability Assessment in the BioMAP Diversity Plus: hDFCGF Assay (AID 2283061).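 Also: cells exposed to compound for 24 h before the read.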 The settings on record: primary human foreskin fibroblasts. In short, it runs like this:
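SRB-based viability read on primary human skin fibroblasts at 24 h: TCA fixation, 0.1% dye, 560 nm. Gain or loss of signal is fitted against the DMSO negative control.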

SMILES strings stand for the structures. Activity calls are given as the source filed them. The calls were made as follows: active = hit-call score of the fitted dose curve at least 0.9, where 1 is the maximum; inactive = score below 0.9.

As for `CCCCCCCCCC[N+](C)(C)[O-]`, the result in [1], in [2], in experiment [3], in [4], in experiment [5] and in [6] was inactive. Besides, the outcome in experiment [7], in experiment [8], in [9], in experiment [10], in [11] and in [12] was inactive. For the same molecule, the outcome in experiment [13], in experiment [14], in [15], in experiment [16], in experiment [17] and in experiment [18] was inactive. Further, the outcome in [19] and in experiment [20] was inactive.

With `CC(=O)O`, the result in [1], in [2], in experiment [3], in [4], in experiment [5] and in experiment [6] was inactive. For the same molecule, the result in [7], in experiment [8], in [9], in experiment [10], in [11] and in [12] was inactive. Further, the result in experiment [13], in experiment [14], in experiment [15], in experiment [16], in experiment [17] and in [19] was inactive. The outcome in [20] was inactive. The AC50 in experiment [18] was 31.2 µM (active).

With `CC(C)NCC(O)c1ccc(O)c(O)c1` (stereo not given), the outcome in [1], in experiment [2], in experiment [3], in experiment [4], in experiment [5] and in [6] was inactive. The outcome in [7], in experiment [8], in experiment [9], in [10], in [11] and in [12] was inactive. Further, the result in [13], in experiment [14], in [15], in [16], in experiment [17] and in experiment [19] was inactive. Besides, the outcome in experiment [20] was inactive. The AC50 in experiment [18] is 26.4 µM (active).

As to `CC(C)(C)c1ccccc1`, the result in experiment [1], in experiment [2], in experiment [3], in experiment [4], in [5] and in [6] was inactive. The outcome in [7], in [8], in experiment [9], in experiment [10], in [11] and in experiment [12] was inactive. For the same molecule, the result in experiment [13], in [14], in experiment [15], in experiment [16], in experiment [17] and in [18] was inactive. Further, the result in [19] and in [20] was inactive.

Regarding `CC(C)(O)c1ccc(CNC(=O)c2cccnc2Oc2ccc(F)cc2)cc1`, the outcome in experiment [1], in [3], in experiment [4], in experiment [5], in [6] and in [7] was inactive. The result in experiment [8], in experiment [9], in experiment [10], in experiment [11], in experiment [12] and in [13] was inactive. Further, the outcome in experiment [14], in experiment [15], in [16], in experiment [17], in [18] and in experiment [19] was inactive. Moreover, the outcome in [20] was inactive. In addition, the AC50 in experiment [2] is 2.12 µM (active).

Regarding `O=C(O)CC(O)(CC(=O)O)C(=O)O`, the result in experiment [1], in [2], in experiment [3], in experiment [4], in [5] and in experiment [6] was inactive. In addition, the outcome in [7], in experiment [8], in experiment [9], in [10], in experiment [11] and in [12] was inactive. Further, the result in experiment [13], in experiment [14], in experiment [15], in experiment [16], in [17] and in experiment [18] was inactive. Also, the result in experiment [19] and in [20] was inactive.

By AC50 is commonly meant the concentration at which the activity in the assay is half-maximal.
